Results from patent US20210230599, “STEM-LOOP COMPOSITIONS AND METHODS FOR INHIBITING INTERLEUKIN-8” (VITRISA THERAPEUTICS, INC., published 2021).

The sequences below were run against Interleukin-8 (IL8, CXCL8), C-terminal His-tagged (Homo sapiens, UniProt P10145 SEQ:1-72) (assay: competition; competition TR-FRET; L1 mutant). Details: tags: C-terminal 6xHis (Sino Biological); ssRNA; 2'-F G, 2'-OMe A/C/U, 5' C6NH2, 3' idT.
Experimental: Activity of each of these variants were tested using a time resolved competition TR-FRET assay in which the labeled parent Aptamer 3 was competed with increasing concentrations of unlabeled variants for binding to IL8 (FIG. 14). Briefly, 2-fold dilutions of thermally equilibrated aptamers were made in TR-FRET Buffer (50 mM MOPS, pH 7.4, 125 mM NaCl, 5 mM KCl, 50 μM CHAPS, 0.1 mg/mL BSA, 1 mM CaCl₂, and 1 mM MgCl₂). 5 μL of aptamer or control solution was added to 5 μl mix of 10 nM C-terminal His-tagged-IL8, 60 nM ALEXA FLUOR® 647-labeled Aptamer, and 5 nM anti-His-Eu (Perkin Elmer) in a black wall low volume 384 well plate (Greiner). For control, 5 μl of 1000-fold excess of unlabeled parent aptamer or 5 μl TR-FRET buffer alone was added to the mix of ALEXA FLUOR® 647-labeled aptamer, His-IL8, and anti-His-Eu. The plate was covered with a plate seal and subsequently incubated in the dark for 1 hour at room temperature. The plate was read on a Biotek CYTATION™ 5 plate reader. Samples were excited at 330 nm and fluorescent values were collected at 665 nm. Data analysis was performed by subtracting the background value and plotting as percent inhibition, normalized to baseline in the absence of competitor. The values were fit by [Inhibitor] vs. response—Variable slope (four parameters) using GraphPad Prism Version 7.0 and then normalized to aptamer control to obtain an IC₅₀ relative to parent aptamer. Data is presented as log values of relative IC₅₀.
To confirm the sequence conservation of this loop, variants of Aptamer 32 were made (4 base pair S1 version of parent Aptamer 8) where each position of L1 was individually replaced with the other 3 bases and tested for binding in the competition TR-FRET assay.

Binding signal, > 10 fold worse than Aptamer 8:
CGGUAGGAAAUGUGAGAUGGGUUGCCG
CGGUGGUAAAUGUGAGAUGGGUUGCCG
CGGUCGGAAAUGUGAGAUGGGUUGCCG
CGGUGGCAAAUGUGAGAUGGGUUGCCG
CGGUGCGAAAUGUGAGAUGGGUUGCCG
CGGUGGGGAAUGUGAGAUGGGUUGCCG
CGGUGAGAAAUGUGAGAUGGGUUGCCG
CGGUUGGAAAUGUGAGAUGGGUUGCCG
CGGUGGGUAAUGUGAGAUGGGUUGCCG
CGGUGGGCAAUGUGAGAUGGGUUGCCG
CGGUGUGAAAUGUGAGAUGGGUUGCCG
CGGUGGAAAAUGUGAGAUGGGUUGCCG
